Screening data as filed in PubChem.
Pol iota inh – DNA polymerase iota (human) inhibition. Q9UNA4. Pol iota fluorescent replication assay, 10 min. Potency, µM (highest dose often 115 µM), usual class: inhibitors. 390,000 compounds, 1% hits. AID 588590
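Fluorescent replication assay read twice, at 0 min and 10 min after adding 50 nM (final) substrate. Enzyme (10 nM) and compounds were first incubated 15 min at room temperature; enzyme-free buffer wells were negative controls.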
WRN helicase inh – WRN helicase (human) inhibition. AID 651768. Potency, µM (series often up to 114 µM), usual class: inhibitors. 360,000 compounds, 0.46% hits. WRN helicase unwinding, fluorescent forked duplex, kinetic. Q14191; further: nearly all actives have a fitted effect of over 55% in size
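Fluorescence dequenching readout, ex 525 nm/em 598 nm, kinetic mode: forked duplex DNA (100 nM final) with adjacent fluorophore and quencher unwound by WRN (20 nM final) with 2 mM ATP. Compound preincubation 15 min, room temperature.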
PI5P4Ka inh – blocks human PI5P4K alpha kinase activity | P48426 | PI5P4Kalpha enzyme, ADP-Glo luminescence, 60 min; hits give low values | max response, % | 330,000 compounds, 1.2% hits; active means max response of -50% or lower; inconclusive means between -30% and -50%; inactive means -30% or higher; further: value at the top dose of about 77 µM
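Reactions run in 0.038 M HEPES pH 7.4, 0.28 mM EGTA, 0.1% CHAPS and 5% DMSO, with PI5P4Kalpha, substrate, compound and 5 microM ATP final, one hour at room temperature. Readout is ADP-Glo luminescence.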
Pol kappa inh-1 – blocks human DNA polymerase kappa activity; 400,000 compounds, 0.53% hits; Q9UBT6; Potency, µM (highest dose often 107 µM), usual class: inhibitors; purified Pol kappa, fluorescent DNA synthesis assay, 10 min
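Readout: fluorescence, taken kinetically at 0 and 10 min. Conditions: 10 nM Pol kappa, 15 min RT compound preincubation, 50 nM substrate final. Controls: enzyme-free buffer wells.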
POLB inh – blocks human DNA polymerase beta activity; Pol beta primer extension/strand displacement, fluorescence kinetic; Potency, µM (titrated, usually from 114 µM), most hits filed as inhibitors; AID 485314; 340,000 compounds, 1.3% hits; P06746
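Enzyme-only controls used 10 nM Pol beta; buffer lacking enzyme served as negative control. Compound preincubated 15 min, then 50 nM substrate added; 0 and 10 min reads at room temperature.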
Pol eta inh-1 – inhibitors of human DNA polymerase eta. Q9Y253. recombinant Pol eta, fluorescent DNA replication assay. Potency, µM (titrated, usually from 114 µM), hits mostly inhibitors. 390,000 compounds, 1.2% hits. AID 588591
Target sequence (Q9Y253 whole entry, looked up): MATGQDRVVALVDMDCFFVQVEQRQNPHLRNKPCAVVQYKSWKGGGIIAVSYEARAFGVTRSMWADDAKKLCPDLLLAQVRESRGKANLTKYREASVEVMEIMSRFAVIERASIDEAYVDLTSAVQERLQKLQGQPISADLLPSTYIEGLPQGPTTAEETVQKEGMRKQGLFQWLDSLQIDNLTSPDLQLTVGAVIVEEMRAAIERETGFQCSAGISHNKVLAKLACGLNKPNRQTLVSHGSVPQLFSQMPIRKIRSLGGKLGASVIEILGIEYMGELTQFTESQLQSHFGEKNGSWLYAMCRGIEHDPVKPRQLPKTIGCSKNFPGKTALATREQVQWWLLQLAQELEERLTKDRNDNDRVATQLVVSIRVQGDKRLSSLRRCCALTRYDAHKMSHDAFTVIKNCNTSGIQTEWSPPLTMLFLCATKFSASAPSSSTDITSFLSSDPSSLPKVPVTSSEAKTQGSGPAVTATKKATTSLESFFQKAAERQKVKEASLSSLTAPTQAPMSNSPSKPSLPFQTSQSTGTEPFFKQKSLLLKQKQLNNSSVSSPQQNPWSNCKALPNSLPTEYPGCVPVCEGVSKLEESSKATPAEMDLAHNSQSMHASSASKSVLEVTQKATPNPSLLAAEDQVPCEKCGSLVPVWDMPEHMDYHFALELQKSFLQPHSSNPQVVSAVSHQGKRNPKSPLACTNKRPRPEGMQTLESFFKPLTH
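Pol eta (10 nM) was preincubated with compounds for 15 min at room temperature, after which fluorescent replication substrate (50 nM final) was added to start the reaction. Fluorescence was read kinetically at 0 and 10 min.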
BAZ2B inh – inhibits human BAZ2B bromodomain, hit validation | shares compounds with Pol kappa inh-1 | AlphaScreen BAZ2B / biotin-H3K14Ac peptide displacement | Potency, µM, actives largely listed as inhibitors | 25 compounds, 100% hits | AID 588809; calls by dose curve
AlphaScreen ctr – interferes with AlphaScreen signal in BAZ2B counterscreen | shares compounds with Pol kappa inh-1 | AlphaScreen biotin-His6 peptide bead counterscreen, signal decrease | Potency, µM (doses to about 57.1 µM), hits mostly inhibitors | 25 tested, under 10 active;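 active means clear concentration-dependent signal drop in the bead assay lacking the target, so a primary-screen artifact; inconclusive means weak, partial or single-dose response; inactive means no response, so a real primary hit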
PGK validate – blocks T. brucei phosphoglycerate kinase. shares compounds with Pol kappa inh-1. TbPGK coupled GAPDH assay, Kinase-Glo luminescence. Potency, µM (top dose mostly 57.5 µM), actives largely listed as inhibitors. 500 compounds, 79% hits; further: nearly all actives have a fitted effect of over 65% in size
POLI cherry-pick – Confirm cherry-picked inhibitors of human polymerase iota | shares compounds with Pol kappa inh-1 | 1,500 compounds, 77% hits | Pol iota primer extension, TAMRA/BHQ fluorescence | Potency, µM, actives largely listed as inhibitors
GALK inh confirm – confirmation of human galactokinase (GALK) inhibitors; purified GALK, Kinase-Glo ATP depletion luminescence; 150 compounds, 70% hits; Potency, µM (doses to about 115 µM), actives largely listed as inhibitors; shares compounds with Pol eta inh-1
GALK redox cs – generates H2O2 by redox cycling, flagging GALK artifacts. shares compounds with Pol eta inh-1. Phenol red-HRP H2O2 redox cycling, absorbance 600 nm. Potency, µM (top dose mostly 115 µM), most hits filed as inhibitors. 150 compounds, 40% hits
HEK293 tox – counter-screen for GALK inhibitors: HEK293 cell cytotoxicity; Potency, µM (top dose mostly 46.1 µM), actives largely listed as inhibitors; 170 compounds, 10% hits; HEK-293 viability, ATP luminescence (CellTiter-Glo), 24/48 h; shares compounds with Pol eta inh-1
Pol kappa inh-2 – Pol kappa (human) inhibition, cherry-pick confirmation; Potency, µM, most hits filed as inhibitors; shares compounds with Pol eta inh-1; purified Pol-kappa, fluorescent strand-displacement substrate; 920 compounds, 76% hits
Pol eta inh-2 – Pol eta (human) inhibition, cherry-pick confirmation | Pol eta primer extension, TAMRA/BHQ fluorescence, 10 min | 2,600 compounds, 64% hits | shares compounds with Pol eta inh-1 | Potency, µM, usual class: inhibitors
Numbers stand for hits; - = inactive; ? = inconclusive; . = no result shown; [ ] = another dose, or the depositor's remark. An excerpt weighted towards active compounds, which were near 2.8% of everything screened. Unless noted, the call rests on the fitted dose curve; in most records, active means well fitted curve in the direction sought with a large enough effect; inconclusive means small, poorly fitted or top-dose-only effect, or another doubt; inactive means no such curve, though single readings can be large; an effect the other way counts as inactive or inconclusive.

SMILES | Pol iota inh | WRN helicase inh | PI5P4Ka inh | Pol kappa inh-1 | POLB inh | Pol eta inh-1 | POLI cherry-pick | Pol eta inh-2 | others
NCCCP(=O)(O)CC1CCCCC1 | . | . | . | -[19.4 µM] | . | . | . | .
COCCN(Cc1cc2cc3c(cc2nc1Cl)OCO3)C(=O)c1ccc(C)cc1 | - | - | - | - | - | - | . | . | BAZ2B inh=11.2;AlphaScreen ctr=?
Cc1nc2c(=O)n(C)c(=O)nc-2n(C)n1 | - | -[11.6 µM] | - | - | ? | 0.794µM | 1.5 | 4.26 | PGK validate=1.46µM;GALK inh confirm=1.88µM;GALK redox cs=0.943µM;HEK293 tox=9.96µM
O=C1NC(=O)N(c2ccc(Cl)cc2)C(=O)/C1=C\c1ccc(Sc2nc3ccccc3[nH]2)o1 | ? | 25.1µM | -87.5 | 20µM | 22.4µM | 17.8µM | 37.7 | 26.9 | Pol kappa inh-2=15
COc1ccc(Cn2c(O)c(/C=N/NC(=O)c3ccncc3)c(=O)[nH]c2=O)cc1 | - | - | ? | - | - | - | . | .
Cc1ccc(-c2nc3ccccc3c(=O)n2-c2nccs2)cc1 | - | - | . | - | - | - | . | .
C/C(CC(=O)Nc1cc(C)ccn1)=N\NC(=O)c1ccncc1 | - | - | - | - | - | - | . | .
Cc1ccc(C[N+](C)(C)C)o1 | . | . | . | -[19.4 µM] | . | . | . | .
C=CCN1C(=O)NC(=O)/C(=C/c2ccoc2)C1=O | 20µM | 50µM | -69 | 45µM | 28µM | 10µM | 21 | 17
C=C(C)C(=O)Nc1cccc(C2=NOC3(C2)C[C@@H](C(N)=O)N(C(=O)/C=C/CC)C3)c1 (stereo not given in full) | 15.8µM | ? | - | 28.2µM | 3.55µM | 7.94µM | ? | 19 | BAZ2B inh=10;AlphaScreen ctr=-;PGK validate=?;Pol kappa inh-2=18.9
CSc1ccccc1NC(=O)CN(C)CC(=O)c1[nH]c(C)c(C(C)=O)c1C | - | ? | - | - | . | - | . | .
O=C1C=CC2C3C(=O)N(c4ccccc4)C(=O)C3C1N2Cc1ccccc1 (stereo not given) | ? | ? | - | - | . | ? | . | .
NN=C1C(Cl)=C(Cl)C(Cl)=C1Cl | . | -[11.6 µM] | - | . | . | ? | 67 | ? | Pol kappa inh-2=?
O=C1NC(=O)N(Cc2ccccc2Cl)C(=O)/C1=C/N1CCOCC1 | - | - | ? | - | - | - | . | .
O=C1NC(=O)N(Cc2ccco2)C(=O)/C1=C/c1cccn1CCOc1ccccc1Cl | 11µM | ? | -52 | ? | 25µM | 14µM | 67 | 30 | Pol kappa inh-2=60
Cc1ccc(NC(=O)C2CCN(C(=O)c3cnn(-c4ccccc4)c3-n3cccc3)CC2)cc1Cl | - | . | . | - | ? | - | . | .
CCc1ccccc1N1C(=O)/C(=C/c2ccc(N3CCN(C)CC3)o2)C(=O)NC1=S | 11µM | 50µM | ? | 25µM | - | 8.9µM | 60 | 9.5
OC12C3C4CC5C6C4C1C6C(C53)N2CCc1cccc(F)c1 (stereo not given) | . | . | . | - | . | . | . | .
N#CC(C#N)=Cc1ccc(O)cc1 | . | . | . | - | . | . | . | .
C=C(C)C(=O)Nc1cccc(C2=NOC3(C2)C[C@@H](C(N)=O)N(C(=O)/C(C)=C/C)C3)c1 (stereo not given in full) | 35µM | ? | ? | 20µM | 1.4µM | 2.5µM | 30 | 6.7 | BAZ2B inh=4;AlphaScreen ctr=-;PGK validate=?;Pol kappa inh-2=8.4
CC(C)C[C@H](NC(=O)[C@H](Cc1ccccc1)NC(=O)CNC(=O)[C@H](CS)N(C(=O)[C@@H](N)Cc1ccc(O)cc1)C(C)(C)C)C(=O)N([C@H](C(=O)O)[C@H](C)O)C(C)(C)C | . | . | . | -[19.4 µM] | . | . | . | .
COc1cc2cc(C(=O)N3CC(COS(C)(=O)=O)c4ccc(O)cc43)[nH]c2c(OC)c1OC (stereo not given) | 1.78µM | - | - | 10µM | . | 3.16µM | 4.74 | 6.75 | Pol kappa inh-2=2.99
CNc1ccc2nc3ccccc3[n+](C)c2c1 | 35.5µM | 2.99µM | - | 20µM | 28.2µM | 50.1µM | 75.2 | 67.5 | Pol kappa inh-2=18.9
Oc1ccc(C[C@H]2NCCc3cc(O)c(O)cc32)cc1O | 79.4µM | ? | - | ? | - | - | 21.2 | .
COc1ccc(N2C(=O)/C(=C/c3ccc(C)o3)C(=O)NC2=S)c(OC)c1 | 11µM | ? | ? | 50µM | 40µM | 10µM | 47 | 17 | Pol kappa inh-2=3.4
SMILES | Pol iota inh | WRN helicase inh | PI5P4Ka inh | Pol kappa inh-1 | POLB inh | Pol eta inh-1 | POLI cherry-pick | Pol eta inh-2 | others
C[C@]12[C@H](O)CC3C(CC[C@@H]4C[C@@H](O)CC[C@]34C)[C@@]1(O)CC[C@@H]2C1=CC(=O)OC1 (stereo not given in full) | . | . | . | -[19.4 µM] | . | . | . | .
CCOC(=O)Cn1cc(C=C2C(=O)N(C)C(=O)N(C)C2=O)c2ccccc21 | - | - | - | - | - | - | . | .
CN1/C(=C\C=C2C(=O)NC(=S)NC2=O)C(C)(C)c2ccccc21 | - | - | - | - | ? | 79µM | ? | 85 | Pol kappa inh-2=60
CC(C)OC(=O)C(O)(c1ccc(Cl)cc1)c1ccc(Cl)cc1 | . | . | . | - | . | . | . | .
COC1C(O)C(C)O[C@H](OC2CC[C@@]3(C=O)C4CC[C@]5(C)C(C6=CC(=O)OC6)CC[C@@]5(O)C4CC[C@@H]3C2)C1O (stereo not given in full) | . | . | . | - | . | . | . | .
COc1ccc(NC(=O)CN(C)C(=O)c2cc3c(s2)CCC3)cc1 | 7.08µM | 39.8µM | -68.9 | 10µM | . | 3.16µM | . | . | BAZ2B inh=7.94;AlphaScreen ctr=-
